PubChem BioAssay (Tox21)
Results filed as inconclusive are left out. Where a call stands in place of a potency, no number is given. Active and inactive are the calls of the source. Calls come from the whole dose curve; as a rule, active = well fitted curve in the direction sought with a large enough effect in the repeat runs; inconclusive = weak or mixed curves; inactive = no such curve, though single readings can be large; an effect the other way counts as inactive or inconclusive.

Assay: qHTS RealTime-Glo MT Cell Viability Assay in HepG2 cells - 16 hour (AID 1224885); note: nearly all actives have a fitted effect of over 50% in size
Conditions: RealTime-Glo luminescence; series mostly up to 76.8 µM; activity change, negative = cytotoxic: at the top concentration
How it was run: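 Real-time, nonlytic viability: 600 HepG2 cells/well mixed with NanoLuc enzyme plus prosubstrate; 5 h settle, compound (DMSO) added by pintool; luminescence monitored over 40 h at 37 C.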

Structure (SMILES) | Potency
C=C(C)C(=O)OCC(CC)(COC(=O)C(=C)C)COC(=O)C(=C)C | inactive
Nc1cc(-c2ccncc2)c[nH]c1=O | inactive
CS(=O)(=O)Nc1ccc([N+](=O)[O-])cc1Oc1ccccc1 | inactive
CCCCC(CC)COC(=O)CCCCCCCC(=O)OCC(CC)CCCC (stereo unspecified) | inactive
CCCCCCC(C)(C)S | inactive
CCOC(=O)C1OC1c1ccccc1 (stereo unspecified) | inactive
Clc1ccc(Cl)c(Cl)c1Cl | inactive
CNC[C@H](O)[C@@H](O)[C@H](O)[C@H](O)CO | inactive
C=C(C)C(=O)OCCC[Si](OC)(OC)OC | inactive

Assay: qHTS RealTime-Glo MT Cell Viability Assay in HEK293 cells - 8 hour (AID 1224887); note: top concentration of the series differs between compounds; nearly all actives have a fitted effect of over 50% in size
Conditions: RealTime-Glo luminescence; series mostly up to 76.8 µM; activity change, negative = cytotoxicity: at the top concentration
How it was run: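 Luminescence, which tracks viable cell number through reduction of the prosubstrate to a NanoLuc substrate, was read over continuous 37 C culture. Cells (600/well) were premixed with reagent and rested 5 h before 23 nL of compound in DMSO was pinned.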

Structure (SMILES) | Potency | activity change, negative = cytotoxicity
NCc1cccc(CN)c1 | inactive | 
CN(C)c1cccc(O)c1 | inactive | 
CCCCC(CC)C(=O)OCCOCCOCCOC(=O)C(CC)CCCC (stereo unspecified) |  | -28.7% (inactive)
Cc1ccc(C(=O)O)o1 | inactive | 
ClC1=C(Cl)C(Cl)(Cl)C(Cl)=C1Cl | inactive | 
OC[C@@H](O)[C@H](O)[C@H](O)[C@@H](O)CO | inactive | 
O=C(c1ccc(O)cc1)c1ccc(O)cc1O | inactive | 
COCC(C)O (stereo unspecified) | inactive | 
CC(C)NCC(O)COc1cccc2ccccc12 (stereo unspecified) | inactive | 
CCCCCCOC(C)=O | inactive | 
CC(C)n1c(/C=C/[C@@H](O)C[C@@H](O)CC(=O)O)c(-c2ccc(F)cc2)c2ccccc21 | inactive | 
c1ccc2ccccc2c1 | inactive | 
CC(C)(C)C1CCC(O)CC1 (stereo unspecified) | inactive | 
CCCCCCCCC | inactive | 
Cc1ccc(N)c(S(=O)(=O)O)c1 | inactive | 
C=C(C)C(=O)OCCCCCC | inactive | 
C=C(C)C(=O)OCC(CC)(COC(=O)C(=C)C)COC(=O)C(=C)C |  | -21% (inactive)
CS(=O)(=O)Nc1ccc([N+](=O)[O-])cc1Oc1ccccc1 | inactive | 
CCOC(=O)C1OC1c1ccccc1 (stereo unspecified) | inactive | 
C=C(C)C(=O)OCCC[Si](OC)(OC)OC | inactive | 

Assay: A CellTox Green Cytotoxicity Assay to monitor cytotoxicity in HEK293 cells - 16 hour (AID 1224888); note: nearly all actives have a fitted effect of over 35% in size
Conditions: CellTox Green fluorescence; series mostly up to 76.8 µM; activity change: at the top concentration
How it was run: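 Fluorescence from a DNA-binding dye excluded by viable cells was measured repeatedly in the same HEK293 wells (600 cells/well) during continuous compound exposure at 37 C. Each assay gives one read point: 0, 8, 16, 24, 32 or 40 h.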

Structure (SMILES) | Potency | activity change
CC1=C(/C=C/C(C)=C/C=C/C(C)=C/CO)C(C)(C)CCC1 | inactive | 
NCc1cccc(CN)c1 |  | 7.84% (inactive)
CN(C)c1cccc(O)c1 | inactive | 
OCC1CCCO1 (stereo unspecified) | inactive | 
CCCCC(CC)C(=O)OCCOCCOCCOC(=O)C(CC)CCCC (stereo unspecified) | inactive | 
O=S(=O)(O)CCS | inactive | 
Oc1ccc2ccccc2c1 | inactive | 
Cc1ccc(C(=O)O)o1 | inactive | 
ClC1=C(Cl)C(Cl)(Cl)C(Cl)=C1Cl |  | 8.87% (inactive)
OC[C@@H](O)[C@H](O)[C@H](O)[C@@H](O)CO | inactive | 
CCOC(=O)/C=C\C(=O)OCC | inactive | 
CC1=CC[C@H]2C[C@@H]1C2(C)C | inactive | 
O=C(c1ccc(O)cc1)c1ccc(O)cc1O | inactive | 
CCc1ccccc1O | inactive | 
COCC(C)O (stereo unspecified) | inactive | 
CC(C)NCC(O)COc1cccc2ccccc12 (stereo unspecified) | inactive | 
CCCCCCOC(C)=O | inactive | 
CC(C)n1c(/C=C/[C@@H](O)C[C@@H](O)CC(=O)O)c(-c2ccc(F)cc2)c2ccccc21 |  | 0.47% (inactive)
c1ccc2ccccc2c1 | inactive | 

Structure (SMILES) | Potency | activity change
CC(C)(C)C1CCC(O)CC1 (stereo unspecified) | inactive | 
O=S(=O)(O)c1cc(S(=O)(=O)O)c2c(N=Nc3ccccc3)c(O)ccc2c1 | inactive | 
Cn1c([N+](=O)[O-])cnc1COC(N)=O |  | -11% (inactive)
CCCCCCCCC | inactive | 
Cc1ccc(N)c(S(=O)(=O)O)c1 | inactive | 
C=C(C)C(=O)OCCCCCC | inactive | 
Oc1c(Cl)cc(Cl)c(Cl)c1Cl | inactive | 
Cc1cc(O)c2c(c1)C(=O)c1cc(O)cc(O)c1C2=O | inactive | 
Nc1c(S(=O)(=O)O)cc(Br)c2c1C(=O)c1ccccc1C2=O | inactive | 
Nc1cc(-c2ccncc2)c[nH]c1=O | inactive | 
CS(=O)(=O)Nc1ccc([N+](=O)[O-])cc1Oc1ccccc1 | inactive | 
CN(C)c1ccc(C(=N)c2ccc(N(C)C)cc2)cc1 | inactive | 
CCCCCCC(C)(C)S | inactive | 
CCOC(=O)C1OC1c1ccccc1 (stereo unspecified) | inactive | 
Clc1ccc(Cl)c(Cl)c1Cl | inactive | 
CNC[C@H](O)[C@@H](O)[C@H](O)[C@H](O)CO | inactive | 
C=C(C)C(=O)OCCC[Si](OC)(OC)OC |  | 0.255% (inactive)
CCCCC(CC)COC(=O)/C=C\C(=O)OCC(CC)CCCC (stereo unspecified) | inactive | 
